# Screening data deposited in PubChem by several laboratories.
# Only some compounds are listed: those with a hit (about 3.6% of all), similar ones and a draw of the others.
# Mtb bLac sens – beta-lactam sensitization of Mtb H37Rv, H37Rv. M. tuberculosis H37Rv growth with meropenem, percent inhibition. inhibition, % at 25 µM. actives 0.27% (n = 330,000); call rule not given here;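 note: growth measured after seven days incubation then overnight dye step; 0% = bacteria only wells and 100% = bacteria with antibiotic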
# GDH-TPI counter – GDH-TPI coupling enzyme inhibitors, primary screen, artefact control for M. tuberculosis FBA inhibitor project, biochemical, absorbance, full deck; inhibition, % at 4.8 µM; actives 1.2% (n = 360,000); AID 588335, 2011; GDH-TPI coupled enzyme counterscreen, NADH absorbance; in the data active = inhibition above about 30%;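 note: 0% = DMSO wells and 100% = wells lacking the enzyme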
# Mtb hypoxia rep – PubChem AID 1159583. M. tuberculosis hypoxia-regulated fluorescent reporter, fluorescence. actives 0.1% (n = 300,000). fluorescence inhibition, % (concentration not given with the values); in the data active = fluorescence inhibition mostly above about 23%, no sharp cut-off; inactive = mostly below about 17%
# FBA Mtb inh – Mtb FBA enzyme inhibitors, primary screen, biochemical, fluorescence, strain H37Rv; Fructose-bisphosphate aldolase (Mycobacterium tuberculosis (strain ATCC 25618 / H37Rv)), …; purified M. tuberculosis FBA, fluorescence read-out; inhibition, % at 1 µM; actives 2.3% (n = 360,000); AID 588726, 2011; in the data active = inhibition above about 27%;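 note: 0% = vehicle and 100% = reference inhibitor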
# Target sequence (P9WQA3 whole entry, looked up): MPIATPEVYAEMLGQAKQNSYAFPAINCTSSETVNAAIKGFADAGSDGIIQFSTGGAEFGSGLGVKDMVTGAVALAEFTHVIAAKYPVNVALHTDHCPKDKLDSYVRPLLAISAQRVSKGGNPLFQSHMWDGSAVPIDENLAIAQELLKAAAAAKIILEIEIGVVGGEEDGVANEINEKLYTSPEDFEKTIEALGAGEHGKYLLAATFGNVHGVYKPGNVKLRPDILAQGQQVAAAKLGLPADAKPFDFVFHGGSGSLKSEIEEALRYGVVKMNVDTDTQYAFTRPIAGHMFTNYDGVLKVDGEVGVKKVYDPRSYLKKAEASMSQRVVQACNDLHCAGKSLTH
# DUSP3 inh – VHR1 phosphatase inhibitors, primary screen, biochemical, absorbance, uHTS | recombinant VHR phosphatase, pNPP absorbance | Dual specificity protein phosphatase 3 (Homo sapiens), P51452 | inhibition, % at 13.3 µM | actives 0.52% (n = 290,000); in the data active = inhibition above about 50%
# Target sequence (P51452 whole entry, looked up): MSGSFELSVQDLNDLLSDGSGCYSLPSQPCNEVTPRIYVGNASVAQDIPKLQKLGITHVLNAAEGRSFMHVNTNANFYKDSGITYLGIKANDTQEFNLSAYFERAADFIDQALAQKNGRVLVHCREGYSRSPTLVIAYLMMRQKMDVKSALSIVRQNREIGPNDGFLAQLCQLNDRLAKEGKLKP
# Starred values were filed as active, the others as inactive; ? = inconclusive; / = no result given; + = active, no number.
SMILES,Mtb bLac sens,GDH-TPI counter,Mtb hypoxia rep,FBA Mtb inh,DUSP3 inh
CCOC(=O)C(C(=O)OCC)C(=O)c1cc(OC)c(OC)c(OC)c1,-8.9,4.0,/,-5.6,51.8*
CCOC(=O)COc1ccccc1/C=N\NC(=O)c1cc2c(ccc3ccccc32)o1,15.7,31.5*,/,8.0,1.8
Cc1ccc(S(=O)(=O)c2cc3c(=O)n4cccc(C)c4nc3n(Cc3ccco3)c2=N)cc1C,/,/,/,/,41.9
CC(=O)COc1c(-c2ccco2)oc2ccccc2c1=O,1.0,32.3*,16.5,23.8,47.3
O=C(CN1CCOCC1)NN=Cc1ccc(-c2ccc(Br)cc2)o1,/,/,2.9,/,/
CCN(N=Cc1ccc(Cl)cc1)c1cc(=O)n(C)c(=O)[nH]1,/,/,5.4,/,/
O=C(NCc1ccc2c(c1)OCO2)Nc1cccc(Cl)c1,-0.4,1.6,7.0,1.9,58.7*
Cc1ccn2c(C(=O)NN=Cc3cccs3)c(C)nc2c1,/,/,6.8,/,/
CC(=O)OC1CC[C@@]2(C)C(=CCC3C4CCC(C5(C)OCCO5)[C@@]4(C)CCC32)C1 (some centres not stated),/,/,15.8,/,/
ON=C(c1ccc(Cl)cc1)c1cc2ccccc2o1,/,/,4.6,/,/
COCCn1c(C)cc(/C=C2\NC(=S)N(C)C2=O)c1C,7.7,36.5*,11.2,-16.4,-9.9
Cn1c(=O)oc2cc(S(=O)(=O)Nc3ccccc3O)ccc21,-4.3,16.1,-4.8,7.2,20.5
O=S1(=O)CC/C(=N/Nc2ccc(C(F)(F)F)cn2)c2cc(F)ccc21,9.7,13.5,/,0.0,18.1
O=C(N/N=C/c1ccc([N+](=O)[O-])o1)c1cc2ccccc2o1,100.2,37.4*,/,-3.3,-7.7
Cc1noc(/C=C/N(C)C)c1S(=O)(=O)N1CCCC(C(=O)NCCC2=CCCCC2)C1 (configuration not stated),-3.1,46.1*,-4.2,-0.6,5.5
Cc1ccc(C=NNC(=O)c2cc(-c3cccnc3)nc3ccccc23)o1,-0.1,34.4*,11.3,-0.3,/
COc1ccc2cc(-c3cc(C(=O)O)c4ccccc4n3)ccc2c1,9.8,36.2*,/,12.7,1.8
CCOC(=O)C(C)N1N=C(/C=C/c2ccc(OC)cc2)CCC1=O (configuration not stated),0.8,41.8*,/,0.6,27.6
COc1ccc(-c2cc(C(=O)N3CCCC3)c3ccccc3n2)cc1,0.9,14.4,9.7,148.4*,7.1
CC(=O)C1C2c3ccccc3OC1(C)N=c1s/c(=C/c3cnn(C)c3)c(=O)n12 (configuration not stated),-10.1,38.0*,/,-4.0,26.3
COc1ccc(CN2C(=O)C3Cc4c([nH]c5ccccc45)C(C)(C)N3C2=O)cc1 (configuration not stated),/,/,1.0,/,/
COc1cc(C=NNC(=S)NC2CC3CCC2C3)ccc1O (configuration not stated),/,/,6.0,/,/
O=C(Cc1cc(=O)oc2cc(O)ccc12)NC(Cc1ccc(Cl)cc1)C(=O)O (configuration not stated),39.2,7.1,-4.2,+,-6.7
COc1ccc2cc(C(=O)NCc3ccccc3)c(=Nc3ccc(C(=O)O)cc3)oc2c1,13.9,-7.0,5.6,19.4,2.5
CCC(=O)Oc1ccc2c(C)c(Cl)c(=O)oc2c1,-0.7,4.4,/,+,-18.5
SMILES,Mtb bLac sens,GDH-TPI counter,Mtb hypoxia rep,FBA Mtb inh,DUSP3 inh
COc1ccccc1OCc1nc(C#N)c(NCc2ccco2)o1,-10.1,1.2,/,2.9,-0.8
CC(C)(C)c1cc[n+](-c2[nH]c(=O)sc2/C=N/N=C(\[O-])c2cccnc2)cc1,-4.0,32.5*,/,-3.2,5.7
O=C(Nc1ccc(O)c(-c2nc3ccccc3s2)c1)c1cc(=O)c2ccccc2o1,-0.5,7.3,/,-2.7,52.6*
CC1=CCC(C(=O)O)(C(=O)NN=Cc2cccs2)C(c2ccc([N+](=O)[O-])cc2)C1 (configuration not stated),/,/,-10.3,/,/
O=C(OCC(=O)N(CCc1ccccc1)Cc1ccccc1)c1ccccc1O,90.8,7.0,-10.8,7.5,/
COc1ccc(/C=C(/NC(=O)c2ccccc2)c2nc3ccccc3[nH]2)cc1OC,-5.6,41.6*,/,0.0,10.4
Cc1ccc2nc3c(cc(C(=O)NCc4cccnc4)c(=N)n3C(C)C)c(=O)n2c1,/,/,/,/,35.7
Cc1ccn2c(C(=O)N/N=C\c3cccs3)c(C)nc2c1,-13.9,62.4*,/,0.2,-4.4
Nc1ccc(C(=O)N/N=C/c2cn(Cc3ccccc3F)c3ccccc23)cc1,-1.6,29.9,/,-2.0,27.2
CC1CCN(C2(O)C(=O)Nc3ccc([N+](=O)[O-])cc32)CC1 (configuration not stated),-9.4,31.9*,/,0.4,30.2
COc1cccc(C=NNC(=O)c2cnn(-c3ccccc3)c2N)c1,/,/,6.6,/,/
Cc1ccc2[nH]cc(C(=O)NCc3cccs3)c(=O)c2c1,-2.0,-4.1,6.0,0.2,-0.1
COc1cccc(/C=N/Nc2ncnc3scc(-c4ccccc4)c23)c1OC,42.7,41.1*,/,5.4,2.3
Cc1ccsc1/C=N/NC(=O)c1ccc2c(c1)OCCO2,-9.6,33.7*,/,-1.9,7.7
CCOc1ccc(-n2cnnn2)cc1S(=O)(=O)NCc1ccccc1,-2.6,-2.5,11.1,-0.6,-3.9
Cc1ccsc1/C=N/NC(=O)c1sccc1C,-0.7,14.9,/,-4.5,10.4
O=C(N/N=C/c1c(O)n(CCc2ccccc2)c(=O)[nH]c1=O)c1ccccc1O,2.2,20.2,-0.9,14.1,16.5
O=C(OCC(=O)N1CCC(Cc2ccccc2)CC1)c1ccccc1O,94.0,5.6,6.5,-0.7,/
BrC(=C\c1ccccc1)/C=N/Nc1nc(N2CCOCC2)nc(N2CCOCC2)n1,52.7,31.0*,/,-1.2,-4.4
O=[N+]([O-])c1nn(-c2cccc(Cl)c2)n(O)c1=NCc1cccnc1,?,8.9,57.2*,-2.3,4.3
CNC(=O)COC(=O)COc1ccc2c(C)cc(=O)oc2c1,-1.3,2.6,12.0,23.5,13.1
C=CCNc1nnc(-c2ccncc2)s1,-11.4,11.5,/,181.0*,21.3
COc1cc(CN2CCCCCC2)cc(Br)c1O,-2.8,19.6,8.8,-0.5,55.0*
COC(=O)C1=C(C)N(Cc2ccccc2)C(=NCCCCO)NC1c1cccc(C(F)(F)F)c1 (configuration not stated),/,/,-10.3,/,/
CSc1nc2nc(-c3ccccc3)cc(C(F)(F)F)n2n1,-6.5,11.6,-0.1,36.8*,29.1
COc1ccc(CCNC(=O)COc2cc(C)cc3oc(=O)cc(C)c23)cc1,6.1,6.0,2.3,2.9,-2.2
C=C(C)C(=O)N1CC2(CC(c3cccc(NC(=O)CCCCC)c3)=NO2)CC1C(N)=O (configuration not stated),/,/,6.0,/,/
